Results published in PubChem BioAssay.
Active and inactive are the calls of the source. How the calls were made is not given here.

Each compound was assayed against Botulinum neurotoxin type A (Clostridium botulinum) (UniProt P0DPI0) (assay: BoNT/A light chain protease inhibitors, biochemical, multiplex microsphere flow cytometry, validation set (AID 588460)). Conditions: at 10 µM, stronger effect = higher value.
Sequence of Botulinum neurotoxin type A (Clostridium botulinum) (P0DPI0 whole entry, looked up): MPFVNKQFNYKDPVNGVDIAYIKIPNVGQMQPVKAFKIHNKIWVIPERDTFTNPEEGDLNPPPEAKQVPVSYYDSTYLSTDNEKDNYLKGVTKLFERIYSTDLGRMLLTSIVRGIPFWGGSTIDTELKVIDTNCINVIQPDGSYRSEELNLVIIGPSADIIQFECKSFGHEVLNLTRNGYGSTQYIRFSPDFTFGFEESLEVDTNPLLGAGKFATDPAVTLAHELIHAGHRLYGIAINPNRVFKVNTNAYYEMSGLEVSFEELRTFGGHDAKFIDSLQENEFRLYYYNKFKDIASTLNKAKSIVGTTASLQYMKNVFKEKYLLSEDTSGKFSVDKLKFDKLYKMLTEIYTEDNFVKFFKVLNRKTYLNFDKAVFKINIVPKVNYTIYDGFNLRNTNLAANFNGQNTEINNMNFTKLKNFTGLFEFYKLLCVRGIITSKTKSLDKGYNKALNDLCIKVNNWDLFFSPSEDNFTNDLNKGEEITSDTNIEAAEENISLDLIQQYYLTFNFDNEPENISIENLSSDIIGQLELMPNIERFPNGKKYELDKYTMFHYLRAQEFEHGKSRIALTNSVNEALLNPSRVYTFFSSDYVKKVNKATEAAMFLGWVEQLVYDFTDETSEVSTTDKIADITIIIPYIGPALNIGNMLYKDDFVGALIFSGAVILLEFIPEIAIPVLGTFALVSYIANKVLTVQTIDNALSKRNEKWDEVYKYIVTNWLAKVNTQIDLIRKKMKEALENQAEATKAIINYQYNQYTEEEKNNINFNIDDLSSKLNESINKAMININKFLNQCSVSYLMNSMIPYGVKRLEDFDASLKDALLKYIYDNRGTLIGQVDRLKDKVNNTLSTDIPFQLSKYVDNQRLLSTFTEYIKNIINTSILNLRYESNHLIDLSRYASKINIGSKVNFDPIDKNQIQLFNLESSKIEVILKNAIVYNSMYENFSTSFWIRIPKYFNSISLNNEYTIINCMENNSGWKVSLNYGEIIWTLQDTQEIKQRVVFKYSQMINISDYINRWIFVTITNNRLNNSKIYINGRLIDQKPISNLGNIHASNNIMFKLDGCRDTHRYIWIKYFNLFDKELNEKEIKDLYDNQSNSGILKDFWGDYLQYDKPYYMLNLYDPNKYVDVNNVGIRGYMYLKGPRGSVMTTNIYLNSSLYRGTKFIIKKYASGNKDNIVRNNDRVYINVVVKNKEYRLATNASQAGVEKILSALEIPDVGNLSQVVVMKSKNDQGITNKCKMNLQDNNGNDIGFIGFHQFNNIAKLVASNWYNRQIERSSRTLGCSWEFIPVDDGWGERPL
For `Cc1cnc(C(=O)NCCc2ccc(S(=O)(=O)NC(=O)NC3CCCCC3)cc2)cn1`, the inhibition was -0.2% (inactive). With `C=CCNc1nc2c(c(=O)n(C)c(=O)n2C)n1CC(=C)C` the inhibition was 0.5% (inactive). In the case of `CC(=O)C1=C(NC(=O)c2ccc(C(F)(F)F)cc2)C[C@@H]2[C@H]1C2(C)C`, the inhibition is reported as 1.5% (inactive). For `CC(C)COCC1CC2(CC(C)(c3csc(N)n3)OC2=O)C(=O)O1` (stereo unspecified), the inhibition was -1.9% (inactive). With `CCN1CCN(C(=O)N[C@@H](C(=O)N[C@@H]2C(=O)N3[C@@H]2SC(C)(C)[C@@H]3C(=O)O)c2ccccc2)C(=O)C1=O` the inhibition was 0.3% (inactive). In the case of `COc1ccc2cc(C(=O)Nc3ccc(S(N)(=O)=O)cc3)sc(=O)c2c1OC`, the inhibition is reported as 0.6% (inactive). For `N=C(N)c1ccc(OCCCCCOc2ccc(C(=N)N)cc2)cc1`, the inhibition was -1.6% (inactive). For `COc1ccc(/C=C/C(=O)NC(=S)NN2CCCCC2c2cccnc2)cc1` (stereo unspecified), the inhibition was 1.8% (inactive).

What follows are compounds tested against Lethal factor (Bacillus anthracis) (UniProt P15917) (assay: Lethal factor protease inhibitors, Bacillus anthracis, multiplex microsphere cleavage assay, validation set (AID 588461)). Conditions: flow cytometry, at 10 µM, stronger effect = higher value.
Sequence of Lethal factor (Bacillus anthracis) (P15917 whole entry, looked up): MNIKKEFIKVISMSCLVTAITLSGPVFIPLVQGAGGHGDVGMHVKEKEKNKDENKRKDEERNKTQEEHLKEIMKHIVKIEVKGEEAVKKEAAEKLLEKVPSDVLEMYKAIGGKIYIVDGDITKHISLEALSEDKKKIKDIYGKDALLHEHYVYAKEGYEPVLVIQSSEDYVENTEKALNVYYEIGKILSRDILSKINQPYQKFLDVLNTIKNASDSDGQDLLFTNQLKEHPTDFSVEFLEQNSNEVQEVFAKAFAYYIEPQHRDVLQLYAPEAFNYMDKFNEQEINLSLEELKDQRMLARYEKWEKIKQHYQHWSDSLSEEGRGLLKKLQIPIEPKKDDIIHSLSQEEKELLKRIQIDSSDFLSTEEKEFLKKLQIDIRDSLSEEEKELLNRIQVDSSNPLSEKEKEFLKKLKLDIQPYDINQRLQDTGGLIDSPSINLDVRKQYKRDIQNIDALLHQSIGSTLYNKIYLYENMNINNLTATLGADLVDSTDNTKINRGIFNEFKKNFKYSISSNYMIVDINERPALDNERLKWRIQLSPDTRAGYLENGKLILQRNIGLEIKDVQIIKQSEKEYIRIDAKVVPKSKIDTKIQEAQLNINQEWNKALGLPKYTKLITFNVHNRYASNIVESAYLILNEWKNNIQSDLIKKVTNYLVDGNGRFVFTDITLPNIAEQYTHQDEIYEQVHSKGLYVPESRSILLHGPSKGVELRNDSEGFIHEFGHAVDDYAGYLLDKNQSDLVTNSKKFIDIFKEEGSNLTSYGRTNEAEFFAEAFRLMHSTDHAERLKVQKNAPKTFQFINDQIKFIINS
For `CC(=Nc1ccccc1)C1=C(O)CCCC1=O`, the inhibition was -5.7% (inactive). With `CCC(=O)Oc1ccc(/C(CC)=C(\CC)c2ccc(OC(=O)CC)cc2)cc1` the inhibition was -0.2% (inactive). For `COc1ccc(CN2CCC(=O)NC2=O)cc1`, the inhibition was -3.5% (inactive). For `OC[C@H]1O[C@@H](n2cnc3c(NC4CCCC4)ncnc32)[C@H](O)[C@@H]1O`, the inhibition was -6.9% (inactive). For `COc1ccc(OC)c(-n2c(Cn3c(-c4ccccn4)nc4ccccc43)n[nH]c2=S)c1`, the inhibition was -0.7% (inactive). With `Cc1ccc2[nH]c3c(c2c1)CN(C(=O)CN1CCSCC1)CC3` the inhibition was 11.6% (inactive). In the case of `O=C(c1ccc(Cl)cc1)C1CCCN(Cc2ccc(Oc3ncccn3)cc2)C1` (stereo unspecified), the inhibition is reported as -3.2% (inactive). In the case of `CN(C)C(=O)C12CCC(C)(c3nc4ccccc4nc31)C2(C)C` (stereo unspecified), the inhibition is reported as 1.8% (inactive). In the case of `C#CCN1C(=O)C(O)(CC(=O)c2ccc(OC)c(OC)c2)c2ccccc21` (stereo unspecified), the inhibition is reported as 2% (inactive). For `Cc1ccc(S(=O)(=O)Nc2ccc(S(=O)(=O)Nc3cc(C)nc(C)n3)cc2)cc1`, the inhibition was 0.7% (inactive). In the case of `O=P(c1ccccc1)(c1ccccc1)c1nc(-c2ccc(Cl)cc2)oc1N1CCOCC1`, the inhibition is reported as 0.6% (inactive). In the case of `CC1(C)CC(C(CC(=O)N2CCCC2)Cc2ccccc2)CCO1` (stereo unspecified), the inhibition is reported as 3.1% (inactive). With `CC12CN3CC(C)(CN(C1)C3c1ccc(Br)cc1O)C2` (stereo unspecified) the inhibition was -7.5% (inactive). For `Cc1nc2sccn2c(=O)c1CCN1CCC(=C(c2ccc(F)cc2)c2ccc(F)cc2)CC1`, the inhibition was -7.2% (inactive). In the case of `CC(=O)OC(CC(=O)O)C[N+](C)(C)C` (stereo unspecified), the inhibition is reported as -3.6% (inactive). For `Cc1ccc(S(=O)(=O)NC(=O)Nc2cc(C)ccc2F)cc1`, the inhibition was -4.1% (inactive). For `CCOC(=O)Cc1c(C)nc(N)[nH]c1=O`, the inhibition was -3.1% (inactive). For `CCN(CC)C(=O)c1ccc(O)c(OC)c1`, the inhibition was -6.3% (inactive). In the case of `CC(=O)C1=C(Nc2ccc(C)cc2)CC(C)(O)C(C(C)=O)C1c1ccco1` (stereo unspecified), the inhibition is reported as -2.3% (inactive). `O=C(CS(=O)(=O)Cc1ccccc1)NCc1ccc2c(c1)OCO2` was tested, and the inhibition was -6.5% (inactive). With `COc1ccc(C(=O)[C@H]2[C@H]3C(=O)N(c4ccccc4)C(=O)[C@H]3C3C=CC=NN32)cc1` (stereo partly specified) the inhibition was -5.1% (inactive). With `CCN(CC)CCNC(=O)c1cc(Cl)c(N)cc1OC` the inhibition was 0% (inactive). `Nc1ccn([C@@H]2O[C@H](CO)[C@@H](O)[C@@H]2O)c(=O)n1` was tested, and the inhibition was -1.8% (inactive). In the case of `CCCCN1C[C@H](O)[C@@H](O)[C@H](O)[C@H]1CO`, the inhibition is reported as 0.7% (inactive). With `O=C(c1ccc(O)cc1)c1ccc(O)cc1O` the inhibition was -0.6% (inactive). With `COc1ccc(CNCCC(c2ccc(F)cc2)c2ccc(OC(C)C)cc2)cc1OC` (stereo unspecified) the inhibition was 8.2% (inactive). In the case of `C[C@@H]1C[C@H]2[C@@H]3C[C@H](F)C4=CC(=O)C=C[C@]4(C)[C@@]3(F)[C@@H](O)C[C@]2(C)[C@@]1(O)C(=O)COC(=O)C(C)(C)C`, the inhibition is reported as 3.4% (inactive). With `CC12CN3CC(C)(CN(C1)C3c1ccc([N+](=O)[O-])o1)C2` (stereo unspecified) the inhibition was -5.6% (inactive). For `COc1cc(/C=C/C(=O)O)cc(S(=O)(=O)NCCCO)c1OC`, the inhibition was 2.3% (inactive). For `CC(C)CN1CCN(Cc2ccc3ncccc3c2)CC1CCO` (stereo unspecified), the inhibition was 0.5% (inactive). With `CC(C)[C@H](NC(=O)[C@@H]1CSCN1C(=O)OC(C)(C)C)C(=O)NCC1CCC(C(=O)O)CC1` (stereo partly specified) the inhibition was -2.2% (inactive). `Cc1cnc(C(=O)NCCc2ccc(S(=O)(=O)NC(=O)NC3CCCCC3)cc2)cn1` was tested, and the inhibition was -0.1% (inactive). `C=CCNc1nc2c(c(=O)n(C)c(=O)n2C)n1CC(=C)C` was tested, and the inhibition was -0.3% (inactive).
